Results filed as inconclusive are left out. Entries that show only a call come without a potency. Calls of active or inactive are those of the source. Calls come from the whole dose curve; as a rule, active = well fitted curve in the direction sought with a large enough effect; inconclusive = small, poorly fitted or top-dose-only effect, or another doubt; inactive = no such curve, though single readings can be large; an effect the other way counts as inactive or inconclusive.
What follows are compounds tested against Aldehyde dehydrogenase, mitochondrial (Homo sapiens) (UniProt P05091) (assay: qHTS for Inhibitors of the Aldehyde Dehydrogenase Family (ALDH2) Primary screen (AID 2061308; note: nearly all actives have a fitted effect of over 55% in size)). Conditions: ALDH2 enzyme inhibition qHTS, 1536-well; series mostly up to 56 µM.

| SMILES | Potency |
| --- | --- |
| COc1cc(NS(=O)(=O)c2ccc3ccccc3c2)c2ncccc2c1 | inactive |
| O=C1c2ccccc2C(=O)N1c1cccc2cnccc12 | inactive |
| CC(C)[C@@H](C)/C=C/[C@@H](C)[C@H]1CC[C@H]2C3=CC=C4C[C@@H](O)CC[C@]4(C)C3=CC[C@]12C | inactive |
| NS(=O)(=O)c1ccc(Nc2nc(-c3ccccc3)cs2)cc1 | inactive |
| Cc1ccc(S(=O)(=O)Nc2cnccc2C(=O)Nc2nc(-c3ccc(Cl)cc3)cs2)cc1 | inactive |
| CN(Cc1nccs1)c1ncnc2ccc(-c3ccc4c(c3)OCO4)cc12 | inactive |
| O=[S+]([O-])(Nc1nccs1)c1ccc(NCc2cccc(Cl)c2)cc1 | inactive |
| COc1cc(OC)cc(C2=Nn3c(nnc3-c3ccccc3OC)SC2)c1 | inactive |
| CC/C(=C(\c1ccc(O)cc1)c1ccc(OCCNC)cc1)c1ccccc1 | inactive |
| O=C(Nc1cncc(-c2cccnc2)c1)c1cccs1 | inactive |
| COc1ccc(C2=Nn3c(nnc3-c3ccccc3C)SC2)cc1OC | inactive |
| CCCCN(C)C(=O)Cn1nc(-c2ccc(C(C)(C)C)cc2)ccc1=O | inactive |
| O=C(/C=C/c1ccc(Cl)cc1)Nc1cccc([S+](=O)([O-])Nc2ccccc2F)c1 | inactive |
| Cc1cc2c(s1)c1cnn(Cc3ccc(Cl)c(F)c3)c(=O)c1n2C | inactive |
| Cc1ccc(NS(=O)(=O)c2ccc3c(c2)CCC(=O)N3)cc1Cl | inactive |
| Cc1c(P(=S)(c2ccccc2)c2ccccc2)[n+]2ccccc2n1Cc1ccccc1 | inactive |
| CCCCNc1nc(C)nc2c1nc(-c1ccccc1)n2CCCN(C)C | inactive |
| COc1ccc(NC(=S)N2CCN(c3cccc(C(F)(F)F)c3)CC2)nc1 | inactive |
| O=C(Nc1ccc(Cl)cc1)c1ccccc1NCc1ccncc1 | inactive |
| O=C1CCc2cc(S(=O)(=O)Nc3cccc4ccccc34)ccc2N1 | inactive |

| SMILES | Potency |
| --- | --- |
| Cc1ccc(S(=O)(=O)Nc2cnccc2C(=O)Nc2nc(-c3ccccc3F)cs2)cc1 | inactive |
| O=C(NC1CCCc2c1cnn2-c1ccc(F)cc1F)C1CC1 (stereo not given) | inactive |
| CN1CCOc2ccc(S(=O)(=O)N3CCN(S(=O)(=O)c4c(F)cccc4F)CC3)cc21 | inactive |
| CC(C)(N)C(=O)Nc1ccc(Cl)cc1C(=O)c1ccc[nH]1 | inactive |
| CC1OC2O[C@H]3[C@@H](OCC(O)[C@H]3O)OC(=O)C34CCC(C)(C)CC3C3=CCC5C6(C)CC(O)C(OC7OC(CO)C(O)C(O)C7O[C@@H]7OC[C@H](OC(=O)CC(C)(O)CC(=O)OC1C(OC1OCC(O)C(O)C1O)C2O)[C@@H](O)[C@H]7O)C(C)(CO)C6CCC5(C)C3(C)CC4 (stereo not given in full) | inactive |
| O=C(O)c1c(-c2ccccc2)no[n+]1[O-] | inactive |
| Cn1c2ccsc2c2cnn(Cc3ccc(F)cc3)c(=O)c21 | inactive |
| COC(=O)c1ccc2c(c1)S(=O)(=O)NC2=O | inactive |
| Cc1cccc(-c2nnc(C)n2CCCn2ccnc2)c1[N+](=O)[O-] | inactive |
| NC(=O)c1ccccc1C[C@H](C(=O)O)N1C(=O)c2ccc(C(=O)O)cc2C1=O | inactive |
| COc1ccc(C(F)(F)F)cc1NC(=O)C(OC(=O)CNC(=O)c1ccccc1)c1ccccc1 (stereo not given) | inactive |
| CC(=O)NS(=O)(=O)c1ccc(NC(=O)c2cc(-c3ccc(C)c(C)c3)nc3ccccc23)cc1 | inactive |
| COc1cccc(NC(=S)N2CCN(c3ccc(C(F)(F)F)cc3[N+](=O)[O-])CC2)n1 | inactive |
| CC(=O)Nc1ccc(S(=O)(=O)Nc2cccc3cccnc23)cc1 | inactive |
| Cc1cc2c(s1)c1cnn(Cc3ccc(S(C)(=O)=O)cc3)c(=O)c1n2C | inactive |
| Cc1ccc(OCCn2c(CCNC(=O)N3CCCCC3)nc3ccccc32)cc1 | inactive |
| CCn1cnc2c(NCc3cccnc3)nc(C#N)nc21 | inactive |
| Nc1cccc(-c2ccc(NC(=O)c3cccs3)cn2)c1 | inactive |
| Cc1cc(C)nc(NC(=S)N2CCN(c3cc(Cl)c(Cl)cc3Cl)CC2)c1 | inactive |
| O=C(Nc1ccc(-c2nc3ccccc3[nH]2)cc1)c1ccc(C(F)(F)F)cc1 | inactive |

These compounds were tested against Retinaldehyde dehydrogenase 3 (Homo sapiens) (UniProt P47895) (assay: qHTS for Inhibitors of the Aldehyde Dehydrogenase Family (ALDH1A3) Primary screen (AID 2061315)). Conditions: ALDH inhibition qHTS; series mostly up to 56 µM.

| SMILES | Potency |
| --- | --- |
| COc1cc(NS(=O)(=O)c2ccc3ccccc3c2)c2ncccc2c1 | inactive |
| O=C1c2ccccc2C(=O)N1c1cccc2cnccc12 | inactive |
| CC(C)[C@@H](C)/C=C/[C@@H](C)[C@H]1CC[C@H]2C3=CC=C4C[C@@H](O)CC[C@]4(C)C3=CC[C@]12C | inactive |
| NS(=O)(=O)c1ccc(Nc2nc(-c3ccccc3)cs2)cc1 | inactive |
| Cc1ccc(S(=O)(=O)Nc2cnccc2C(=O)Nc2nc(-c3ccc(Cl)cc3)cs2)cc1 | inactive |
| CN(Cc1nccs1)c1ncnc2ccc(-c3ccc4c(c3)OCO4)cc12 | inactive |
| O=[S+]([O-])(Nc1nccs1)c1ccc(NCc2cccc(Cl)c2)cc1 | inactive |
| COc1cc(OC)cc(C2=Nn3c(nnc3-c3ccccc3OC)SC2)c1 | inactive |
| CC/C(=C(\c1ccc(O)cc1)c1ccc(OCCNC)cc1)c1ccccc1 | inactive |
| O=C(Nc1cncc(-c2cccnc2)c1)c1cccs1 | inactive |
| COc1ccc(C2=Nn3c(nnc3-c3ccccc3C)SC2)cc1OC | inactive |
| CCCCN(C)C(=O)Cn1nc(-c2ccc(C(C)(C)C)cc2)ccc1=O | inactive |
| O=C(/C=C/c1ccc(Cl)cc1)Nc1cccc([S+](=O)([O-])Nc2ccccc2F)c1 | inactive |
| Cc1cc2c(s1)c1cnn(Cc3ccc(Cl)c(F)c3)c(=O)c1n2C | inactive |
| Cc1ccc(NS(=O)(=O)c2ccc3c(c2)CCC(=O)N3)cc1Cl | inactive |
| Cc1c(P(=S)(c2ccccc2)c2ccccc2)[n+]2ccccc2n1Cc1ccccc1 | inactive |
| CCCCNc1nc(C)nc2c1nc(-c1ccccc1)n2CCCN(C)C | inactive |
| COc1ccc(NC(=S)N2CCN(c3cccc(C(F)(F)F)c3)CC2)nc1 | inactive |
| O=C(Nc1ccc(Cl)cc1)c1ccccc1NCc1ccncc1 | inactive |
| O=C1CCc2cc(S(=O)(=O)Nc3cccc4ccccc34)ccc2N1 | inactive |

| SMILES | Potency |
| --- | --- |
| Cc1ccc(S(=O)(=O)Nc2cnccc2C(=O)Nc2nc(-c3ccccc3F)cs2)cc1 | inactive |
| O=C(NC1CCCc2c1cnn2-c1ccc(F)cc1F)C1CC1 (stereo not given) | inactive |
| CN1CCOc2ccc(S(=O)(=O)N3CCN(S(=O)(=O)c4c(F)cccc4F)CC3)cc21 | inactive |
| CC(C)(N)C(=O)Nc1ccc(Cl)cc1C(=O)c1ccc[nH]1 | inactive |
| CC1OC2O[C@H]3[C@@H](OCC(O)[C@H]3O)OC(=O)C34CCC(C)(C)CC3C3=CCC5C6(C)CC(O)C(OC7OC(CO)C(O)C(O)C7O[C@@H]7OC[C@H](OC(=O)CC(C)(O)CC(=O)OC1C(OC1OCC(O)C(O)C1O)C2O)[C@@H](O)[C@H]7O)C(C)(CO)C6CCC5(C)C3(C)CC4 (stereo not given in full) | inactive |
| O=C(O)c1c(-c2ccccc2)no[n+]1[O-] | inactive |
| Cn1c2ccsc2c2cnn(Cc3ccc(F)cc3)c(=O)c21 | inactive |
| COC(=O)c1ccc2c(c1)S(=O)(=O)NC2=O | inactive |
| Cc1cccc(-c2nnc(C)n2CCCn2ccnc2)c1[N+](=O)[O-] | inactive |
| NC(=O)c1ccccc1C[C@H](C(=O)O)N1C(=O)c2ccc(C(=O)O)cc2C1=O | inactive |
| COc1ccc(C(F)(F)F)cc1NC(=O)C(OC(=O)CNC(=O)c1ccccc1)c1ccccc1 (stereo not given) | inactive |
| CC(=O)NS(=O)(=O)c1ccc(NC(=O)c2cc(-c3ccc(C)c(C)c3)nc3ccccc23)cc1 | inactive |
| COc1cccc(NC(=S)N2CCN(c3ccc(C(F)(F)F)cc3[N+](=O)[O-])CC2)n1 | inactive |
| CC(=O)Nc1ccc(S(=O)(=O)Nc2cccc3cccnc23)cc1 | inactive |
| Cc1cc2c(s1)c1cnn(Cc3ccc(S(C)(=O)=O)cc3)c(=O)c1n2C | inactive |
| Cc1ccc(OCCn2c(CCNC(=O)N3CCCCC3)nc3ccccc32)cc1 | inactive |
| CCn1cnc2c(NCc3cccnc3)nc(C#N)nc21 | inactive |
| Nc1cccc(-c2ccc(NC(=O)c3cccs3)cn2)c1 | inactive |
| Cc1cc(C)nc(NC(=S)N2CCN(c3cc(Cl)c(Cl)cc3Cl)CC2)c1 | inactive |
| O=C(Nc1ccc(-c2nc3ccccc3[nH]2)cc1)c1ccc(C(F)(F)F)cc1 | inactive |

Reference: PubChem BioAssay (NCATS)
